Experimental data taken from the supplement of paper PMC11732987, “Enantioselective OTUD7B fragment discovery through chemoproteomics screening and high-throughput optimisation” (Communications Chemistry, 2025).

Tests used:
Assay in all cases: log2 ratio of Biotin-Ahx-Ub-VS probe labelling (fragment/DMSO); higher = less target engagement (more negative = stronger competition), active = hit call of the paper (q ≤ 0.05, log2 ratio ≤ -1)
Conditions in all cases: compound concentration: 200 uM; treatment time: 3 h
[1] = molecular target: USP34 (UniProt Q70CQ2)
Procedure, shortened: (§1)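 Labelling with Biotin-Ahx-Ub-VS (0.5 µM final, 1 h) followed a 3 h triplicate treatment of HEK293T lysate (495 µg per sample, Tris/CHAPS/IGEPAL buffer with protease inhibitors) with fragment at 200 µM or vehicle. Labelled DUBs were NeutrAvidin-enriched, digested with LysC and trypsin, and run by diaPASEF LC-MS/MS. The values, average log2 fragment/vehicle ratios by unpaired t-test, come from global-median-normalised Spectronaut label-free quantities. Proteins with ≥2 unique peptides were used.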

[2] = molecular target: T1, USP36 (UniProt Q9P275)
T1 sequence (whole entry): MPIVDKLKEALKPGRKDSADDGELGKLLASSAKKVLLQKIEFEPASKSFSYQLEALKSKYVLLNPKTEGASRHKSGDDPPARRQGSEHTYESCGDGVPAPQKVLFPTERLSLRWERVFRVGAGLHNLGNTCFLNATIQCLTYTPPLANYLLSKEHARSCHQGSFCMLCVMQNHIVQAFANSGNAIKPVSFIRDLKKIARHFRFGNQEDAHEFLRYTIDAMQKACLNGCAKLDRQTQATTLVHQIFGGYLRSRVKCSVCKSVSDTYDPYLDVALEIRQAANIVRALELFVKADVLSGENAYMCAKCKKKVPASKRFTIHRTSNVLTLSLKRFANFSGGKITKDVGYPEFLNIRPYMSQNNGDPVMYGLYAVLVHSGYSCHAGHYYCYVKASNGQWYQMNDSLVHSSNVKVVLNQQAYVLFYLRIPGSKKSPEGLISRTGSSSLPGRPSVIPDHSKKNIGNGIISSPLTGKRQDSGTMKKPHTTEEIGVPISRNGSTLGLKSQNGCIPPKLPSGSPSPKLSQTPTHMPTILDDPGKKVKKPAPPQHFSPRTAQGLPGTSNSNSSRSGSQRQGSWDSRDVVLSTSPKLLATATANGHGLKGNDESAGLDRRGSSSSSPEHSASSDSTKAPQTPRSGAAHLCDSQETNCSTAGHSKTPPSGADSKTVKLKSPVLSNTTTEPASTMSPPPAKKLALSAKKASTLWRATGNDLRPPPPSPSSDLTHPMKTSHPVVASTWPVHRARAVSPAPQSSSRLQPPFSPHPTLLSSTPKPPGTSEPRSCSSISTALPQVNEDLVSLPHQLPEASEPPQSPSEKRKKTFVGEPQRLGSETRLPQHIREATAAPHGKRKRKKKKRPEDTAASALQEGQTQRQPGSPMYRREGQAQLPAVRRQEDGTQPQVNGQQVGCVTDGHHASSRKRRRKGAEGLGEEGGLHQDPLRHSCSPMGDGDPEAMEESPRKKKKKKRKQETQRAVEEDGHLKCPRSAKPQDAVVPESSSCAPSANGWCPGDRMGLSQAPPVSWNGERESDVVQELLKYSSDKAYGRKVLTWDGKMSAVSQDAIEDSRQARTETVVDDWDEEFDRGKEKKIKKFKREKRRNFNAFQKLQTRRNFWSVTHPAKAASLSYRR
Procedure, shortened: as §1

[3] = molecular target: T2, USP38 (UniProt Q8NB14)
T2 sequence (whole entry): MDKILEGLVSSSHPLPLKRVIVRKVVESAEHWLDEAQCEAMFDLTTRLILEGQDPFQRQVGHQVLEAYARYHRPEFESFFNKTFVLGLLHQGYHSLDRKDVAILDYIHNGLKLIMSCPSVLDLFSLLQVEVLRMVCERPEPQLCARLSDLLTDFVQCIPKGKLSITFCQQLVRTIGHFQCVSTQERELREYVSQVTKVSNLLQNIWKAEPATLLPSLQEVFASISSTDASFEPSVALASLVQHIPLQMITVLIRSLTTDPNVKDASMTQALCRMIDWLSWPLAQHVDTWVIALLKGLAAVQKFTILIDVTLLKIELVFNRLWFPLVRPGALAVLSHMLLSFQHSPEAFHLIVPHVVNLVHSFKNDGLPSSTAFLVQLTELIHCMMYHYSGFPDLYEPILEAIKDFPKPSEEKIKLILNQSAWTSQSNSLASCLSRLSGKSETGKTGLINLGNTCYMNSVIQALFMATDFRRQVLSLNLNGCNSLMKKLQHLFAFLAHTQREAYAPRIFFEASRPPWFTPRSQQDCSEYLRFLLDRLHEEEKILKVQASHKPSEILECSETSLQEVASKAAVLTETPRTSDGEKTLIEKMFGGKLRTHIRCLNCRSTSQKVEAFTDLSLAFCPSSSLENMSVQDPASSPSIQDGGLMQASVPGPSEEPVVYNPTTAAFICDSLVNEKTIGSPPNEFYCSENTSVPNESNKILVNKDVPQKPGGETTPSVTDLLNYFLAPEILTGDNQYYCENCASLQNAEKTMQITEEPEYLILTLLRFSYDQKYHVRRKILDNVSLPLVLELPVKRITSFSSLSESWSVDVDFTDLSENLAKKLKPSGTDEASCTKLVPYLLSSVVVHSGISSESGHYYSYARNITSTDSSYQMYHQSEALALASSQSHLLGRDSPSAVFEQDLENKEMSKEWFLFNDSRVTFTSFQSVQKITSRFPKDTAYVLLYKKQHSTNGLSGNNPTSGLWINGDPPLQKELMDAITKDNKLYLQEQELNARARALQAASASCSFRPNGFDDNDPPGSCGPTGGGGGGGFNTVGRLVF
Procedure, shortened: as §1

[4] = molecular target: T3, USP39 (UniProt Q53GS9)
T3 sequence (whole entry): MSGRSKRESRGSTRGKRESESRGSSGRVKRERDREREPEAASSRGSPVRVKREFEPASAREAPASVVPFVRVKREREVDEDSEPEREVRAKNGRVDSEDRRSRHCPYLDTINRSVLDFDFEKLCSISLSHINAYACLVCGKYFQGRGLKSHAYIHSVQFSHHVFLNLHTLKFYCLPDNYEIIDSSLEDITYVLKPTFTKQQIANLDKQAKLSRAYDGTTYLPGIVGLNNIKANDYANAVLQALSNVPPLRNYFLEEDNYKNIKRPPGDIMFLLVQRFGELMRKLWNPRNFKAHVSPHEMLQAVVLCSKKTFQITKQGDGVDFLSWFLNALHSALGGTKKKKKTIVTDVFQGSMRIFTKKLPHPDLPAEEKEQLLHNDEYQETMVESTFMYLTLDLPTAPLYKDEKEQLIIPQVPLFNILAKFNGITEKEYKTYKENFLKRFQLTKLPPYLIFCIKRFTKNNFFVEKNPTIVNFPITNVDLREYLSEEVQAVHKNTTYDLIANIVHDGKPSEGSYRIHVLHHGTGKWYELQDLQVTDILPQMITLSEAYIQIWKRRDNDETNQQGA
Procedure, shortened: as §1

[5] = molecular target: T4, USP4 (UniProt Q13107)
T4 sequence (whole entry): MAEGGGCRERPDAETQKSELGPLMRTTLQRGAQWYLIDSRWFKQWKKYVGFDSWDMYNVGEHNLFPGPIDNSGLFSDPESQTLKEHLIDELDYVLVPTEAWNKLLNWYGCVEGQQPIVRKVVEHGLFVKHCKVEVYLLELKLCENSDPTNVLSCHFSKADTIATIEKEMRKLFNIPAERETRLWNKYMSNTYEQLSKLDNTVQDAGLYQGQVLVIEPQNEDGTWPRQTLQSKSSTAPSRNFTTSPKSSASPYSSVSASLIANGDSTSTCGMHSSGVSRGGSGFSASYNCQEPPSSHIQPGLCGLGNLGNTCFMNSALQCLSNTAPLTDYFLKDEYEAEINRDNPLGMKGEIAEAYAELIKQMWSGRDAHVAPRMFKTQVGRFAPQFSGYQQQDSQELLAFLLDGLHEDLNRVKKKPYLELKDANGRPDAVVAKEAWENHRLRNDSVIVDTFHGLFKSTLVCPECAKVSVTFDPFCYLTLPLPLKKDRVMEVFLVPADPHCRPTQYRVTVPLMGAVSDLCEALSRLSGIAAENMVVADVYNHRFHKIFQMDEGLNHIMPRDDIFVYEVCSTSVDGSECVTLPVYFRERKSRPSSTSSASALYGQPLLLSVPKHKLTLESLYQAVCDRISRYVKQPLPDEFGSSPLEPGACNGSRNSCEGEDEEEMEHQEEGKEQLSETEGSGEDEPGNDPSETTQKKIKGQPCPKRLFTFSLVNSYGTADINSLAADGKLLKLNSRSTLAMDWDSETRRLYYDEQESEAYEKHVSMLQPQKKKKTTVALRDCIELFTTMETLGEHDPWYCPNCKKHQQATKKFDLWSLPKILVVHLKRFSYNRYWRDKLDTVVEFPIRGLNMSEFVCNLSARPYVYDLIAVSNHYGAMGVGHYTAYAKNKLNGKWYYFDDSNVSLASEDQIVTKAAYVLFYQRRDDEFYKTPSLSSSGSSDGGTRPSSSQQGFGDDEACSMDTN
Procedure, shortened: as §1

Measured: log2 ratio of Biotin-Ahx-Ub-VS probe labelling

USP34, sequence (Q70CQ2 whole entry, the tested form may be a part): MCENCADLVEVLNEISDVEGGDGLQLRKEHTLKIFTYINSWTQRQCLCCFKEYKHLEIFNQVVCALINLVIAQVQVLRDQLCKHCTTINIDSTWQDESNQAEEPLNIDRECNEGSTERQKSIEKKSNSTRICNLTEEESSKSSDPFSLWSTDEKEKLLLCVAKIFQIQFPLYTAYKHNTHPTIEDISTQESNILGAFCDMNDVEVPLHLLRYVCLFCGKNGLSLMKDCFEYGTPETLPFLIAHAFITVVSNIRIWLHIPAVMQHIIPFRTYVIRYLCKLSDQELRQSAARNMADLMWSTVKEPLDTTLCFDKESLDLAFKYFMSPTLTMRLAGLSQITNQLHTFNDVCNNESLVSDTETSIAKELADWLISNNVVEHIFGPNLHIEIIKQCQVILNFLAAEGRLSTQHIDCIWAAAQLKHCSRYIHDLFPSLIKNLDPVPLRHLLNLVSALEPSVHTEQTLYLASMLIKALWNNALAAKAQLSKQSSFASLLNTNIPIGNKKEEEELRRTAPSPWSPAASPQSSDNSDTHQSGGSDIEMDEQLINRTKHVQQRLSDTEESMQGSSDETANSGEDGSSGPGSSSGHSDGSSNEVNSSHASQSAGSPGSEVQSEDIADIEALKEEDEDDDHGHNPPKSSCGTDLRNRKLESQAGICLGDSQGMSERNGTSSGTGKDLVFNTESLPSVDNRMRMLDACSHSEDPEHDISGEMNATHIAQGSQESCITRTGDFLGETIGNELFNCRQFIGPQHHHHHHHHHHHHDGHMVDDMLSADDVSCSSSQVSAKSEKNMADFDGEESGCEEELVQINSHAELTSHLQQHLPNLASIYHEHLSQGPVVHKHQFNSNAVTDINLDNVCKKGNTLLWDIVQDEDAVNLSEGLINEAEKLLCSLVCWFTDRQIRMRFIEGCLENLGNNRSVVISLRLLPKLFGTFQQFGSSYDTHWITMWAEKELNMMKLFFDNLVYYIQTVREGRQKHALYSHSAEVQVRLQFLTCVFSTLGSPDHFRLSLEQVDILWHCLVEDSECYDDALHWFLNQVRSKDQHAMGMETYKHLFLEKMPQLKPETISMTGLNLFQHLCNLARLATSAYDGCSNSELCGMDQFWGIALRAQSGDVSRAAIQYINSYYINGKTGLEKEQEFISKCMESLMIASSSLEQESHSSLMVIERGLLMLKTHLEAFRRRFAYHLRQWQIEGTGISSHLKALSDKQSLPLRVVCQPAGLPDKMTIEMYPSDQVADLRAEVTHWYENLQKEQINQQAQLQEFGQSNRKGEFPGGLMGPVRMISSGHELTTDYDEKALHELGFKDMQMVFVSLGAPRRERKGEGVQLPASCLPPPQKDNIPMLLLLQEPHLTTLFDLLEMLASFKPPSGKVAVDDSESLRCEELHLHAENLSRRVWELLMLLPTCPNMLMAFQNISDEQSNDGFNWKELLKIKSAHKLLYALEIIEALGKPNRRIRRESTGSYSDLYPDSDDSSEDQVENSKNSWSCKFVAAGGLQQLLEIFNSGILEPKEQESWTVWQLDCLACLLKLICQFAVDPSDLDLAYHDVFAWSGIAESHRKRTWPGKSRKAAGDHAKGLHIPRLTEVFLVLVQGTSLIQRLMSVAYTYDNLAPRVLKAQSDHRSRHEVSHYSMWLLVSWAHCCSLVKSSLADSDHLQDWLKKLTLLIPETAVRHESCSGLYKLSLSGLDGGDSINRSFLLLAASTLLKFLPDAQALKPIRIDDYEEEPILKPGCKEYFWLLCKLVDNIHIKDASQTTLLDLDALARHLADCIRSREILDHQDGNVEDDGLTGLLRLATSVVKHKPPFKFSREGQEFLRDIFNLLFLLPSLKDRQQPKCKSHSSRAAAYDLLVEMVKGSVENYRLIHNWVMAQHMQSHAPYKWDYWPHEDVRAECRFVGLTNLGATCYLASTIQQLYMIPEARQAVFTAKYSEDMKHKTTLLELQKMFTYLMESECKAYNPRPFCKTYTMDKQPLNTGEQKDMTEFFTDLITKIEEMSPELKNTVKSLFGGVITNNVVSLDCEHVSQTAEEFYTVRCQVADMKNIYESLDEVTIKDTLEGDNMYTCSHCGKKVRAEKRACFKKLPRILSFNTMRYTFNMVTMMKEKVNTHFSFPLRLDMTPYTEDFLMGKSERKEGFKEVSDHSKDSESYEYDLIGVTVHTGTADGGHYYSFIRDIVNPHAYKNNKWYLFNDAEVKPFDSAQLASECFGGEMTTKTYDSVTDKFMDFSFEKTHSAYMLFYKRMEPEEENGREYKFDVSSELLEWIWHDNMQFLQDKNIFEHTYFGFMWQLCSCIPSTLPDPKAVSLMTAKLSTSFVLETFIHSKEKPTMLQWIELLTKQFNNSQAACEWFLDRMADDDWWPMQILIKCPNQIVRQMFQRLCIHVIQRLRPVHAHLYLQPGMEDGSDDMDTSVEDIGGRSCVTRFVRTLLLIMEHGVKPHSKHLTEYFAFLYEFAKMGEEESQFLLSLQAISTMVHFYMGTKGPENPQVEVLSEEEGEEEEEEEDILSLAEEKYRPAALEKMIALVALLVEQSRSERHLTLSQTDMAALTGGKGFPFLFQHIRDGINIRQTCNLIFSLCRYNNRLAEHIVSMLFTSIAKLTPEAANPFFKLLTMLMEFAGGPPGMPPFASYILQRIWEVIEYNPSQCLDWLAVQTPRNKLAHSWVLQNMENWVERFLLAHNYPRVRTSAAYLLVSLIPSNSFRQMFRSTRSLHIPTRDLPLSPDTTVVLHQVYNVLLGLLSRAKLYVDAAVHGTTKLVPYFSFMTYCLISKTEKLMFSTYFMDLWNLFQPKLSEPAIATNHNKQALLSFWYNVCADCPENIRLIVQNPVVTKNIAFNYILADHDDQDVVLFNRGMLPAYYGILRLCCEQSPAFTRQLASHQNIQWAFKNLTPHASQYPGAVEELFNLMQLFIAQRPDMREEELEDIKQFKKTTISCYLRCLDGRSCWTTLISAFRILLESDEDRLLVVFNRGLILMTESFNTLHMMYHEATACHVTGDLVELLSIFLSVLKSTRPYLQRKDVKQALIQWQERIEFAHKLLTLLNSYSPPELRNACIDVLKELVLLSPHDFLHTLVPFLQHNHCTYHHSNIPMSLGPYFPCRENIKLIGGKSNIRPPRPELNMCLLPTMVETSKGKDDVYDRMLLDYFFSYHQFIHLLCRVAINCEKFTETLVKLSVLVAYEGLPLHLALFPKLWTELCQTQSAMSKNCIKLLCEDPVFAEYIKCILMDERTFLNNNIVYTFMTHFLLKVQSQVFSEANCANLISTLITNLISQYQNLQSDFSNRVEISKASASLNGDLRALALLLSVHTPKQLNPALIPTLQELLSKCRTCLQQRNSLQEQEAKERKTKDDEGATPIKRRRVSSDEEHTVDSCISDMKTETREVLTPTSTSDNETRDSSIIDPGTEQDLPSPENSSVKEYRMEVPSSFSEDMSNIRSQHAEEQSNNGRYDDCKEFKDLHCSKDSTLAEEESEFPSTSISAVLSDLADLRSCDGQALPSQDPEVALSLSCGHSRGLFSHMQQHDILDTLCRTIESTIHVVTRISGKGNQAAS

CC(NC(=O)CCl)c1noc(Cc2ccccc2)n1 (stereo not given)
inactive: [1] -0.0517 | [2] -0.338 | [3] -0.21 | [4] -0.245 | [5] -0.142
